The source of these data is PubChem BioAssay AID2451 (National Center for Advancing Translational Sciences (NCATS), 2010).

Among all 290,000 compounds or so, about 2,100 (0.72%) were called active. Not shown: some 4% with an inconclusive outcome. Calls follow the shape of the dose curve; as a rule, active = well fitted inhibition curve with a large enough effect; inconclusive = small, poorly fitted or top-dose-only effect, or effect the other way; inactive = flat fitted curve, though single readings scatter. The sample as a whole holds a higher share of actives than the screen did.
% is scaled to controls: 0 for no effect and ±100 for the full control effect; potency is read from the fitted curve at half-maximal effect.

Sequence of Fructose-bisphosphate aldolase (Giardia intestinalis (strain ATCC 50803 / WB clone C6)) (A8B2U2 whole entry, looked up): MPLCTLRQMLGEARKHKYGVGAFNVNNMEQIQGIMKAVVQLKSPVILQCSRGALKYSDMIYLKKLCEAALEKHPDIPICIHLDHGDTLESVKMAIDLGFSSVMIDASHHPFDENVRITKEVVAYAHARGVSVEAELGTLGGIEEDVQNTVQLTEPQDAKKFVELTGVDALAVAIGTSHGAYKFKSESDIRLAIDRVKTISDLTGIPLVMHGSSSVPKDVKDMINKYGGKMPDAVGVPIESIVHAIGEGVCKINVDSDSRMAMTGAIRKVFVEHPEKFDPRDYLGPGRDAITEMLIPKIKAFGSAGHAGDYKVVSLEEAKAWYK

This test deals with Fructose-bisphosphate aldolase (Giardia intestinalis (strain ATCC 50803 / WB clone C6)) (UniProt A8B2U2). The experiment in a line: qHTS Assay for Inhibitors of Fructose-1,6-bisphosphate Aldolase from Giardia Lamblia. Also: nearly all actives have a fitted effect of over 55% in size. The settings on record: purified Giardia FBPA; series mostly up to 59.6 µM; activity, negative = inhibition: at the top concentration. From the text:
Assay Provider: Osnat Herzberg, University of Maryland
The objective of this project is to obtain compounds that inhibit Giardia lamblia growth. G. lamblia is a human pathogen which afflicts impoverished nations; it is the most common cause of outbreaks of diarrhea in the United States. During the course of our study of potential drug targets in Giardia, we have identified the Class II (Zn2+ functions in electrophilic catalysis) fructose-1,6-bisphosphate aldolase (FBPA) as an excellent candidate for drug targeting. FBPA is a key glycolytic pathway enzyme, essential for G. lamblia survival. The human FBPA belongs to the Class I aldolases, which have a different substrate binding site structure and a radically different catalytic mechanism (employing a lysine-Schiff base intermediate). Therefore, affinity-based or mechanism-based inhibitors of the Giardia FBPA are expected not to interfere with the catalytic function of the human FBPA.
A glyceraldehyde-3-phosphate dehydrogenase/triose phosphate isomerase/NAD/arsenate coupled assay was adapted to the 1536-well HTP format for use in the primary screen. This was done by coupling it to a diaphorase/resazurin/resorufin reaction that can be monitored by fluorescence (excitation, 544 nm; emission, 590 nm). Compounds identified in this screen will be further evaluated by coupling the glycerol-3-phosphate/triose phosphate isomerase/NADH assay to a phenazine methosulfate/tetranitroblue tetrazolium color reaction. False positives due to the dehydrogenases and diaphorase inhibition will be eliminated, and selectivity assay will triage inhibitors of mammalian triose phosphate isomerase and the Class I FBPA. G. lamblia FBPA inhibitors identified by the in vitro analyses will be examined for growth inhibition of Giardia trophozoites, and for cytotoxicity in human cells.
Step,Parameter,Value,Description
1,Enzyme reagent,2 uL,40 nM FBPA
2,Compound,23 nL,3.68 nM-57.5 uM final concentration
3,Time,10 min,RT Incubation
4,Substrate/detection Reagent,2 uL,Substrate + enzyme coupling system + AmpLite Red kit
5,Time,20 min,RT Incubation
6,Detector,525 nm/598 nm (Fluorescence),ViewLux Fluorescence Read (Read 1)
1,Medium-binding black solid-bottom Kalypsys plates. FRD or Kalypsys dispenser, 2 uL of FBPA enzyme. Bottle kept at 4C.
2,Compound Library (10 mM ,1:5 dilution). Pin-transferred for a [final] range of 3.68 nM-57.5 uM.
4,FRD or Kalypsys dispenser, 2 uL of reaction mixture. Bottle kept at 4C and covered in foil to protect from light.
6,ViewLux Protocol 1194; Excitation filter wheel A (525/20 Pol; BODIPY TMR FP), Emission filter wheel B (598/25 S; BODIPY TMR FP S).
Keywords: Fructose-bisphosphate aldolase, FBPA , Giardia lamblia , Giardia, HTS, Inhibitors
In general terms: qHTS replaces the single test concentration by a dilution series.
As to `Cn1c(=O)[nH]c(=O)c2c1[nH]c(=S)n2Cc1ccccc1`, the Potency is 8.91 µM (active).
Turning to `COc1ccc(NC(=O)c2nc(-n3nc(C)cc3C)ccc2Cl)cc1Cl`, the “activity, negative = inhibition” value is 18.5% (inactive).
As for `O=C(CNC(=O)COc1ccccc1)NCCc1ccccn1`, the “activity, negative = inhibition” value was 5.88% (inactive).
With `COc1ccc(C2=Nn3c(nnc3-c3ccccc3O)SC2)cc1`, the “activity, negative = inhibition” value was 5.11% (inactive).
Regarding `COc1cccc(C(=O)Nc2nnc(S(=O)(=O)N3CCCCC3)s2)c1`, the Potency is 17.8 µM (active).
On to `CCOc1cc(C2/C(=C(/O)c3ccc(S(=O)(=O)N4CCCCC4)cc3)C(=O)C(=O)N2CCOC)ccc1O` (centres undefined), for which the “activity, negative = inhibition” value was 20.3% (inactive).
Regarding `CN1CCN(CCCCOc2ccccc2-c2ccccc2)CC1`, the Potency is 19.9 µM (active).
As to `O=C(c1n[nH]c2c1CCC2)N1CCCC(Nc2cccc(F)c2)C1` (centres undefined), the “activity, negative = inhibition” value is -1.71% (inactive).
With `N#CC1=C(N)Oc2n[nH]c(CSc3ccccc3)c2C12C(=O)Nc1ccccc12` (centres undefined), the “activity, negative = inhibition” value was -8.13% (inactive).
Turning to `COc1cc2ccccc2cc1C(=O)Nc1nc(C)c(C(C)=O)s1`, the “activity, negative = inhibition” value was 0.847% (inactive).
Still for that read-out and setting: next, `O=C(CNC(=O)Cc1ccccc1)N=Nc1c(O)[nH]c2ccc(Br)cc12`: -17.6% (inactive).
As for `Cc1nn(-c2ccccc2)c(Cl)c1/C=C/C(=O)c1ccc(O)cc1`, the “activity, negative = inhibition” value is 1.27% (inactive).
`CC(=O)Nc1cccc(Nc2nc(-c3cccs3)nc3ccccc23)c1`: the “activity, negative = inhibition” value is 4.7% (inactive).
On to `Cc1ccc(C(=O)O/N=C(\N)c2ccccn2)cc1Cl`, for which the “activity, negative = inhibition” value is 16.7% (inactive).
Turning to `O=C(CN1C(=O)c2ccccc2C1=O)NCc1ccc(C(=O)O)cc1`, the “activity, negative = inhibition” value was 5.32% (inactive).
On to `CCOCCOC(=O)C(C)Oc1ccc(Oc2ncc(C(F)(F)F)cc2Cl)cc1` (centres undefined), for which the “activity, negative = inhibition” value is -9.6% (inactive).
Consider `COCCCNC(=S)NC(=O)c1ccccc1`, for which the “activity, negative = inhibition” value is 0.0132% (inactive).
Turning to `CC(C)(C)c1ccc(CN2C(=O)c3ccccc3S2(=O)=O)cc1`, the “activity, negative = inhibition” value was -19.5% (inactive).
In the case of `Cc1cc(Cl)ccc1NC(=S)NCCCN1CCCC1=O`, the “activity, negative = inhibition” value was 3.39% (inactive).
With `CCN(CC)c1ccc2oc(=O)c(C)nc2c1`, the Potency is 2.51 µM (active).
In the case of `CN1CCN(S(=O)(=O)c2ccc(NC(=S)NC(=O)C3CC3)cc2)CC1`, the “activity, negative = inhibition” value is 1.96% (inactive).
Turning to `CCc1nc(NCCO)c(C#N)c2c1CCCC2`, the “activity, negative = inhibition” value is 4.66% (inactive).
Consider `O=C(O)Cn1c(Cc2ccccc2)nc2ccccc21`, for which the Potency was 28.2 µM (active).
As to `Nc1ccccc1Sc1ccc(C(F)(F)F)cc1[N+](=O)[O-]`, the “activity, negative = inhibition” value is -11.9% (inactive).
For `CCOc1ccccc1NC(=O)C1CCCN(S(=O)(=O)c2ccccc2)C1` (centres undefined), the “activity, negative = inhibition” value is -3.85% (inactive).
For the compound `COc1ccc(C(=O)NC(C)CCc2ccccc2)c(OC)c1` (centres undefined), the “activity, negative = inhibition” value is -2.8% (inactive).
`O=CN1CCN(C(=O)c2ccc(Br)o2)CC1`: the “activity, negative = inhibition” value was 3.01% (inactive).
`Cc1nc2ccc(NC(=O)N3CCC(c4ccccc4)C3)cc2nc1C` (centres undefined): the “activity, negative = inhibition” value is -21.7% (inactive).
Regarding `CC(NC(=S)NNS(=O)(=O)c1ccc(C(C)(C)C)cc1)c1ccccc1` (centres undefined), the “activity, negative = inhibition” value was -2.32% (inactive).
As for `CCN(CC)c1ccc(/C=N/Nc2nc(C)cc(=O)[nH]2)cc1`, the “activity, negative = inhibition” value is -1.27% (inactive).
Turning to `COCn1c(C(O)c2ccccc2)cc2ccccc21` (centres undefined), the “activity, negative = inhibition” value is 9.67% (inactive).
Still for that read-out and setting: next, `Fc1ccc(-c2ccc(NCCN3CCOCC3)nn2)cc1`: -1.31% (inactive); `COC(=O)c1cccc(N2C(=O)C3C4C=CC(CC4)C3C2=O)c1` (centres undefined): 5.94% (inactive).
On to `COc1ccc2c(c1)C(=C(C#N)C#N)C(=O)N2CCc1ccccc1`, for which the Potency was 2.51 µM (active).
